From PubChem BioAssay AID1159580 (chemical genetic matrix, 2015)
Hit rate of the full screen: of about 5,500 compounds, about 2,000 (36%) were called active. Another 18% or so got no clear call; they are omitted. No stated cut-off is given here; in the data, active means normalized growth mostly below about 0.91 (no sharp cut-off); inconclusive means no clear call, values can overlap the other calls; inactive means mostly above about 0.92. This is one part of the list.

Test: chemical genetic growth profiling, strain panel (AID 1159580);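 further: tested at 20 µM; growth read once vehicle control cultures reached saturation at 30 °C; 1 = growth at the plate median or of vehicle wells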
Conditions: S. cerevisiae deletion strains, growth OD

Measured: normalized growth

C/C=C1\C(=O)CC2C3CCC4=CC(=O)CC[C@]4(C)C3CC[C@]12C (stereo not given in full)
active: locus YNL153C, strain GIM3, stronger effect = lower value 0.774 | locus YOR083W, strain WHI5 (second series), stronger effect = lower value 0.743
inactive: locus YAL013W, strain DEP1, stronger effect = lower value 0.978 | locus YAL040C, strain CLN3, stronger effect = lower value 0.975 | locus YCL061C, strain MRC1 (second series), stronger effect = lower value 1 | locus YDR363W, strain ESC2, stronger effect = lower value 0.996 | locus YER002W, strain NOP16, stronger effect = lower value 0.974 | locus YGR078C, strain PAC10, stronger effect = lower value 0.924 | locus YMR307W, strain GAS1, stronger effect = lower value 1.01 | locus YNL128W, strain TEP1, stronger effect = lower value 0.938 | locus YNL175C, strain NOP13, stronger effect = lower value 0.956 | locus YNL197C, strain WHI3, stronger effect = lower value 0.978 | locus YNL224C, strain SQS1, stronger effect = lower value 0.99 | locus YNL322C, strain KRE1, stronger effect = lower value 1.01 | locus YPL055C, strain LGE1, stronger effect = lower value 0.992
